# Laboratory results: the supplement of paper PMC4466140
# B1: unnamed (peptide)
# chain: KLSRGRYGLPLSSRP
# Experiments:
# Assay in all cases: SPOT peptide array binding signal intensity (averaged, normalized) (arbitrary units (background-subtracted, floor 0; scale differs between SH3 domains)); higher = stronger binding of the SH3 domain to the peptide
# AgAbp1 = target: AgAbp1
# Description: (§1)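 GST-tagged SH3 domains from S. cerevisiae (Sc), A. gossypii (Ag), C. albicans (Ca) and S. pombe (Sp) were incubated at 10 ug/ml overnight at 4 C on cellulose SPOT membranes carrying 292 synthetic 15-mer peptides mined from the S. cerevisiae proteome (cysteines replaced by serines). Binding was detected with anti-GST antibody, HRP secondary and chemiluminescence, quantified with Genespotter, and reported as normalized spot intensities averaged over biological replicates.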
# AgBbc1 = target: AgBbc1
# Description: as §1
# AgBem1-D1 = target: AgBem1-D1
# Description: as §1
# AgBzz1-D1 = target: AgBzz1-D1
# Description: as §1
# AgBzz1-D2 = target: AgBzz1-D2
# Description: as §1
# AgCyk3 = target: AgCyk3
# Description: as §1
# AgFus1 = target: AgFus1
# Description: as §1
# AgHof1 = target: AgHof1
# Description: as §1
# AgHse1 = target: AgHse1
# Description: as §1
# AgLsb1 = target: AgLsb1
# Description: as §1
# AgLsb4 = target: AgLsb4
# Description: as §1
# AgMyo5 = target: AgMyo5
# Description: as §1
# AgNbp2 = target: AgNbp2
# Description: as §1
# AgRvs167 = target: AgRvs167
# Description: as §1
# AgSho1 = target: AgSho1
# Description: as §1
# AgSla1-D1-D2 = target: AgSla1-D1-D2
# Description: as §1
# AgSla1-D3 = target: AgSla1-D3
# Description: as §1
# CaAbp1-D1 = target: CaAbp1-D1
# Description: as §1
# CaAbp1-D2 = target: CaAbp1-D2
# Description: as §1
# CaBbc1 = target: CaBbc1
# Description: as §1
# CaBem1-D1 = target: CaBem1-D1
# Description: as §1
# CaBzz1-D1 = target: CaBzz1-D1
# Description: as §1
# CaBzz1-D2 = target: CaBzz1-D2
# Description: as §1
# CaCyk3 = target: CaCyk3
# Description: as §1
# CaFus1 = target: CaFus1
# Description: as §1
# CaHof1 = target: CaHof1
# Description: as §1
# CaHse1 = target: CaHse1
# Description: as §1
# CaLsb1 = target: CaLsb1
# Description: as §1
# CaLsb4 = target: CaLsb4
# Description: as §1
# CaMyo5 = target: CaMyo5
# Description: as §1
# CaNbp2 = target: CaNbp2
# Description: as §1
# CaRvs167 = target: CaRvs167
# Description: as §1
# CaRvs167-3 = target: CaRvs167-3
# Description: as §1
# CaSho1 = target: CaSho1
# Description: as §1
# CaSla1-D1-D2 = target: CaSla1-D1-D2
# Description: as §1
# CaSla1-D3 = target: CaSla1-D3
# Description: as §1
# ScAbp1 = target: ScAbp1
# Description: as §1
# ScBbc1 = target: ScBbc1
# Description: as §1
# ScBem1-D1 = target: ScBem1-D1
# Description: as §1
# ScBzz1-D1 = target: ScBzz1-D1
# Description: as §1
# ScBzz1-D2 = target: ScBzz1-D2
# Description: as §1
# ScCyk3 = target: ScCyk3
# Description: as §1
# ScFus1 = target: ScFus1
# Description: as §1
# ScHof1 = target: ScHof1
# Description: as §1
# ScHse1 = target: ScHse1
# Description: as §1
# ScLsb1 = target: ScLsb1
# Description: as §1
# ScLsb2 = target: ScLsb2
# Description: as §1
# ScLsb3 = target: ScLsb3
# Description: as §1
# ScLsb4 = target: ScLsb4
# Description: as §1
# ScMyo3 = target: ScMyo3
# Description: as §1
# ScMyo5 = target: ScMyo5
# Description: as §1
# ScNbp2 = target: ScNbp2
# Description: as §1
# ScPex13 = target: ScPex13
# Description: as §1
# ScRvs167 = target: ScRvs167
# Description: as §1
# ScSho1 = target: ScSho1
# Description: as §1
# ScSla1-D1-D2 = target: ScSla1-D1-D2
# Description: as §1
# ScSla1-D3 = target: ScSla1-D3
# Description: as §1
# SpAbp1-D1 = target: SpAbp1-D1
# Description: as §1
# SpBbc1 = target: SpBbc1
# Description: as §1
# SpBzz1-D1 = target: SpBzz1-D1
# Description: as §1
binder,measurement,setting,value
B1,SPOT peptide array binding signal intensity,AgAbp1,34
same,SPOT peptide array binding signal intensity,AgBbc1,30
same,SPOT peptide array binding signal intensity,AgBem1-D1,37
same,SPOT peptide array binding signal intensity,AgBzz1-D1,59
same,SPOT peptide array binding signal intensity,AgBzz1-D2,55.5
same,SPOT peptide array binding signal intensity,AgCyk3,7.5
same,SPOT peptide array binding signal intensity,AgFus1,65
same,SPOT peptide array binding signal intensity,AgHof1,20.5
same,SPOT peptide array binding signal intensity,AgHse1,187
same,SPOT peptide array binding signal intensity,AgLsb1,63
same,SPOT peptide array binding signal intensity,AgLsb4,29
same,SPOT peptide array binding signal intensity,AgMyo5,≤ 0
same,SPOT peptide array binding signal intensity,AgNbp2,39
same,SPOT peptide array binding signal intensity,AgRvs167,4.33
same,SPOT peptide array binding signal intensity,AgSho1,6
same,SPOT peptide array binding signal intensity,AgSla1-D1-D2,41
same,SPOT peptide array binding signal intensity,AgSla1-D3,3.75
same,SPOT peptide array binding signal intensity,CaAbp1-D1,380
same,SPOT peptide array binding signal intensity,CaAbp1-D2,273
same,SPOT peptide array binding signal intensity,CaBbc1,101
same,SPOT peptide array binding signal intensity,CaBem1-D1,19
same,SPOT peptide array binding signal intensity,CaBzz1-D1,146
same,SPOT peptide array binding signal intensity,CaBzz1-D2,100
same,SPOT peptide array binding signal intensity,CaCyk3,6.5
same,SPOT peptide array binding signal intensity,CaFus1,86
same,SPOT peptide array binding signal intensity,CaHof1,0.5
same,SPOT peptide array binding signal intensity,CaHse1,2
same,SPOT peptide array binding signal intensity,CaLsb1,1.5
same,SPOT peptide array binding signal intensity,CaLsb4,37
same,SPOT peptide array binding signal intensity,CaMyo5,2
same,SPOT peptide array binding signal intensity,CaNbp2,110
same,SPOT peptide array binding signal intensity,CaRvs167,6.5
same,SPOT peptide array binding signal intensity,CaRvs167-3,13.5
same,SPOT peptide array binding signal intensity,CaSho1,59.5
same,SPOT peptide array binding signal intensity,CaSla1-D1-D2,≤ 0
same,SPOT peptide array binding signal intensity,CaSla1-D3,0.25
same,SPOT peptide array binding signal intensity,ScAbp1,24
same,SPOT peptide array binding signal intensity,ScBbc1,8.5
same,SPOT peptide array binding signal intensity,ScBem1-D1,14
same,SPOT peptide array binding signal intensity,ScBzz1-D1,21
same,SPOT peptide array binding signal intensity,ScBzz1-D2,20
same,SPOT peptide array binding signal intensity,ScCyk3,59
same,SPOT peptide array binding signal intensity,ScFus1,102
same,SPOT peptide array binding signal intensity,ScHof1,≤ 0
same,SPOT peptide array binding signal intensity,ScHse1,754
same,SPOT peptide array binding signal intensity,ScLsb1,89
same,SPOT peptide array binding signal intensity,ScLsb2,7
same,SPOT peptide array binding signal intensity,ScLsb3,16
same,SPOT peptide array binding signal intensity,ScLsb4,15
same,SPOT peptide array binding signal intensity,ScMyo3,6
same,SPOT peptide array binding signal intensity,ScMyo5,8.5
same,SPOT peptide array binding signal intensity,ScNbp2,86.5
same,SPOT peptide array binding signal intensity,ScPex13,7.25
same,SPOT peptide array binding signal intensity,ScRvs167,12.8
same,SPOT peptide array binding signal intensity,ScSho1,112
same,SPOT peptide array binding signal intensity,ScSla1-D1-D2,91.5
same,SPOT peptide array binding signal intensity,ScSla1-D3,2
same,SPOT peptide array binding signal intensity,SpAbp1-D1,146
same,SPOT peptide array binding signal intensity,SpBbc1,2
same,SPOT peptide array binding signal intensity,SpBzz1-D1,163
